Only some compounds are listed: those with a hit (about 6.5% of all), similar ones and a draw of the others.
NADH coupling: blocks coupling enzymes of NAD/NADH assays; coupled PK/LDH NADH assays, four targets; IC50, µM (titrated, usually from 10 µM), for inactives: at the top dose inhibition; 0.02% of 65,000 active; AID 774;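 active means single-dose screening hits from any of four coupled enzyme assays that gave an IC50 when retested across doses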;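 further: the DPM-DC format reads NADH fluorescence rather than 340 nm absorbance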
Autofluor 339: intrinsic fluorescence of library compounds, ex339/em460 – biochemical, MLSMR library, data from DPM-DC assay, artefact control, profiling panel | 5.5% of 65,000 active | fluorescence fold increase at 10 µM | AID 709 | compound autofluorescence, ex339/em460 nm, NADH buffer; hits give high values; 1 = no-compound wells, NADH background;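 active means at 10 µM, mean starting fluorescence two-fold or more over control wells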;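 further: signal is the first read of a kinetic run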
Spn DPM-DC inh: inhibitors of Streptococcus pneumoniae diphosphomevalonate decarboxylase; purified DPM-DC, PK/LDH coupled NADH fluorescence; calls only at 10 µM; 0.49% of 65,000 active;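 active means the 320 compounds with the highest percent inhibition in the single-dose primary screen, excluding strongly autofluorescent ones, cut at about 32% in these data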;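 further: kinetic rate of NADH fluorescence loss reporting ADP formed by the decarboxylase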
Spn MK inh: blocks S. pneumoniae mevalonate kinase | purified MK, PK/LDH-coupled NADH absorbance 340 nm | inhibition, % at 10 µM | 0.48% of 65,000 active;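 active means ranked among the strongest by inhibition in the single 10 µM screen, a fixed top-ranked set picked for dose follow-up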
Abs 340nm: compounds absorbing at 340 nm. compound absorbance at 340 nm, fold over control. fold change at 10 µM. 65,000 tested, under 10 active. AID 708;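 active means at 10 µM dose, initial 340 nm absorbance at least 2 fold that of control wells; inactive means change under 2 fold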;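 further: initial absorbance extrapolated from kinetic A340 decline of NADH oxidation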
PMK inhibit: blocks S. pneumoniae phosphomevalonate kinase; inhibition, % at 10 µM; 0.49% of 65,000 active; AID 539; purified PMK, PK/LDH-coupled NADH absorbance 340 nm;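 active means top-ranked compounds by inhibition in the single 10 µM screen, taking a fixed number of the strongest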;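 further: 0% = full reaction with DMSO carrier and 100% = background rate without enzyme reaction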
The depositor's hits bear a star; i = inactive; . = no result given; + = active, no number.

SMILES	NADH coupling	Autofluor 339	Spn DPM-DC inh	Spn MK inh	Abs 340nm	PMK inhibit
O=C(Cc1ccc(Cl)cc1)Nc1ccc(-c2nnc(-c3ccco3)o2)cc1	12.0%	1.49	i	12.0	1.18	0.0
CCOC(=O)c1oc2ccccc2c1NC(=O)c1ccccc1OC	6.0%	1.49	i	5.0	1.03	13.0
CCn1c2ccccc2c2nnc(SCC(=O)Nc3cc(C)on3)nc21	8.0%	0.97	i	5.0	1.05	19.0
COc1ccc(S(=O)(=O)N2Cc3ccccc3CC2C(=O)N2CCOCC2)cc1 (stereo not drawn)	6.0%	1.11	i	8.0	1.03	9.0
CCOc1ccccc1NC(=O)C1CCCN(C(=O)NCc2ccccc2)C1 (stereo not drawn)	4.0%	1.02	i	4.0	0.96	5.0
COc1ccc(CC(NC(C)=O)C(=O)NC2CCN(C(=O)NCc3ccccc3)CC2)cc1OC (stereo not drawn)	8.0%	1.13	i	0.0	1.06	13.0
CC(C)OCCCNc1ncnc2c1[nH]c1ccccc12	11.0%	2.65*	i	11.0	1.07	14.0
Fc1ccc(CN2CCSCC2)cc1Br	1.0%	1.1	i	0.0	1.05	2.0
Cn1c(C(=O)NCC2CCCO2)cc2c(=O)n3ccccc3nc21 (stereo not drawn)	9.0%	5*	.	9.0	1.1	9.0
COc1ccc(C)cc1-n1nnnc1SCC(=O)NC(=O)NCc1ccco1	3.0%	1.05	i	1.0	1	1.0
CC(=O)C(Sc1ncnc2c1nnn2-c1ccc(F)cc1)C(=O)N(C)C (stereo not drawn)	3.0%	0.86	i	5.0	0.99	5.0
CCCCC(=O)Nc1ccccc1C#N	9.0%	1.06	i	13.0	1.02	10.0
Cc1ccc(NC(=O)c2cc(NC(=O)c3ccco3)ccc2N2CCCCC2)cc1	2.0%	2.09*	.	3.0	1.13	1.0
O=C(CCN1CCCCCC1)Nc1ccc(F)cc1	6.0%	1.09	i	8.0	1.03	9.0
O=c1c(O)c(-c2ccc3c(c2)OCO3)oc2ccccc12	14.0%	3.03*	i	1.0	1.07	13.0
O=C(CN1C2=NCCCN2c2ccccc21)c1ccc(Br)s1	8.0%	1.09	i	13.0	0.99	12.0
CN(C)CCSc1nnc(-c2ccccc2)o1	18.0%	1.24	+	5.0	1.01	5.0
CC(C)OC(=O)CCc1nc2ccccc2[nH]c1=O	3.0%	2.04*	i	2.0	1.06	6.0
CCc1c(C)c2cc(Cl)c(O)c(CN(C)C)c2oc1=O	7.0%	3.68*	.	12.0	1.21	1.0
CSC1=NC(NCCCO)c2c(sc3c2CC(C)(C)OC3)N1 (stereo not drawn)	10.0%	2.87*	i	8.0	1.03	7.0
CCCCc1ccc(NC(=O)N[C@H](C(=O)O)C(C)CC)cc1 (stereo partly drawn)	2.0%	1.07	i	3.0	1.01	2.0
Cc1cc(C)nc(NC2=NCCN2C(=O)Nc2ccc(Cl)c(Cl)c2)n1	3.0%	1.01	i	6.0	1.04	2.0
COc1ccc(CC(NC(C)=O)C(=O)NC2CCN(c3nc(C)cc(C)c3C#N)CC2)c(OC)c1 (stereo not drawn)	3.0%	2.01*	i	31.0	1.02	0.0
CCCc1cc(=O)n2c(nc3ccccc32)[nH]1	4.0%	3.89*	.	4.0	1.03	4.0
Cc1ccc(N2CCn3c2nc2c3c(=O)n(CCc3ccccc3)c(=O)n2C)cc1	10.0%	2.39*	i	9.0	1.03	18.0
SMILES	NADH coupling	Autofluor 339	Spn DPM-DC inh	Spn MK inh	Abs 340nm	PMK inhibit
COc1ccc(OC)c2c(C)cc(N3CCN(C(=O)c4ccc(F)cc4)CC3)nc12	6.0%	2.94*	i	3.0	1.07	4.0
COc1ccc2[nH]c(=O)c(CN(C(=O)COc3ccccc3)C(C)C)cc2c1	4.0%	2.65*	i	1.0	1.13	0.0
C=CCn1c(=N)c(C(=O)NCCCOC)cc2c(=O)n3cc(C)ccc3nc21	5.0%	3.83*	.	0.0	1.02	9.0
Cc1cc(C)n(-c2nc3ccccc3n3cnnc23)n1	8.0%	1.07	i	11.0	1.1	12.0
CCOC(=O)N1CCC(NC(=O)c2cc3c(-c4ccccc4F)nn(C)c3s2)CC1	13.0%	2.01*	i	11.0	1.06	8.0
COC(=O)c1c(C)[nH]c(C(=O)COC(=O)Cc2ccc3c(c2)OCCO3)c1C	8.0%	1.11	i	11.0	1.02	14.0
Cc1cc(O)c(NC(=O)c2ccc(Br)o2)cc1C	11.0%	1.02	i	8.0	1	5.0
CCc1ccc2[nH]c(=O)c(CN(CCN3CCCC3)C(=O)NC3CCCCC3)cc2c1	6.0%	1.59	i	0.0	0.98	16.0
Cc1[nH]n2c(=O)cc(C(C)(C)C)nc2c1-c1ccccc1	16.0%	2.34*	i	12.0	1	13.0
O=C(c1ccc(F)cc1)N1CCC(N2CCCCCC2)CC1	82.0%	1.18	+	78.0*	1.08	90.0
COC(=O)c1cc(=O)nc2sccn12	24.0%	1.74	i	31.0	1.05	27.0*
O=C(CC12CC3CC(C1)CC(CC(=O)N1CCCC1)(C3)C2)N1CCCC1	0.0%	1.11	i	0.0	1.05	0.0
Cc1cc(-c2nnc3sc(C4CCCCC4)nn23)n[nH]1	3.0%	1.14	i	0.0	1.01	10.0
Nc1nonc1C(=O)OCC(=O)N1CCOCC1	6.0%	1.03	i	0.0	1.02	18.0
CCN1CCN(CCNC(=O)c2cn(C(C)c3ccccc3F)nn2)CC1 (stereo not drawn)	2.0%	1.07	i	0.0	0.99	11.0
COC(=O)C(NC(=O)c1ccccc1)=C1C=C(C)OC(C)=C1	10.0%	1.05	i	0.0	1.34	29.0*
O=C1CC(C(=O)Nc2ccc(O)c(C(=O)O)c2)C(c2ccccc2)O1 (stereo not drawn)	7.0%	3.11*	.	5.0	1.04	8.0
O=C(c1cccc(C(=O)N2CCN(c3ccccc3F)CC2)n1)N1CCN(c2ccccc2F)CC1	7.0%	1.11	i	7.0	1.03	14.0
CCOC(=O)C(NC(=O)c1ccccc1)=C1C=C(C)OC(C)=C1	3.0%	1.05	i	5.0	1.19	5.0
CCOc1cc2[nH]c(=O)n(CC3CCC(C(=O)NC4CCCCC4)CC3)c(=O)c2cc1OCC (stereo not drawn)	5.0%	1.27	i	9.0	1.05	6.0
COc1c(N2CCNC(C)C2)c(F)cc2c(=O)c(C(=O)O)cn(C3CC3)c12 (stereo not drawn)	7.0%	3.85*	.	1.0	1.1	12.0
CCOC(=O)N1CCN(S(=O)(=O)c2ccc(C(=O)Nc3nc4ccccc4s3)cc2)CC1	11.0%	4.52*	.	8.0	1.07	13.0
CCOc1cc2[nH]c(=O)n(CCCCC(=O)NC3CCCCCC3)c(=O)c2cc1OCC	6.0%	2.29*	i	8.0	1.06	5.0
Cc1ccc(S(=O)(=O)Cc2cn3cccnc3n2)cc1	5.0%	3.74*	.	1.0	1.05	8.0

From PubChem
